Results from PubChem BioAssay (NCI).
Compounds without any hit were thinned out: in the full panel of roughly 79,000, 15% have a hit. Rule as the data show it: active = growth inhibition above about 70%; inactive = the rest.

Key:
[1] = NCI Yeast Anticancer Drug Screen. Data for the rad50 strain (AID 155);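 also: 0% = growth of vehicle-only cultures of the same strain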; settings: S. cerevisiae rad50 strain growth inhibition; at 50.0 µM; stronger effect = higher value
Procedure, shortened: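 Growth of the mutant yeast was measured after compound exposure and referenced to vehicle-treated cultures.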

[2] = NCI Yeast Anticancer Drug Screen. Data for the mec2-1 strain (AID 157); settings: S. cerevisiae mec2-1 strain, at 50.0 µM, stronger effect = higher value
Procedure, shortened: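 Cells of the genetically defined mec2-1 yeast strain are incubated with test compound. Inhibition of growth is calculated against vehicle-treated controls.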

[3] = NCI Yeast Anticancer Drug Screen. Data for the sgs1 mgt1 strain (AID 161);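 also: 0% = growth of cultures given vehicle only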; settings: S. cerevisiae sgs1 mgt1 strain, at 50.0 µM, stronger effect = higher value
Procedure, shortened: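 Mutant yeast exposed to compound; growth scored against vehicle-only wells.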

[4] = NCI Yeast Anticancer Drug Screen. Data for the cln2 rad14 strain (AID 165);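 also: 0% = growth equal to vehicle treated cultures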; settings: S. cerevisiae cln2 rad14 strain, at 50.0 µM, stronger effect = higher value
Procedure, shortened: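 The screen exposed genetically defined yeast (cln2 rad14) to test compounds and scored growth inhibition relative to vehicle-treated controls.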

[5] = NCI Yeast Anticancer Drug Screen. Data for the bub3 strain (AID 167); settings: S. cerevisiae bub3 mutant strain, at 50.0 µM, stronger effect = higher value
Procedure, shortened: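 Whole-cell yeast assay. The mutant strain was incubated with compounds, and growth inhibition was determined by comparison with vehicle-treated cells.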

[6] = NCI Yeast Anticancer Drug Screen. Data for the mlh1 rad18 strain (AID 175); settings: S. cerevisiae mlh1 rad18 strain growth inhibition; at 50.0 µM; stronger effect = higher value
Procedure, shortened: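 Compound-treated yeast growth, normalised to vehicle controls. Strain bears defined DNA repair mutations.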

Measured: growth inhibition

CC(=O)Oc1ccc(C(C)C)cc1
inactive: [1] -9.55% | [2] -30.9% | [3] -25.3% | [4] -13.6% | [5] -11.2% | [6] -1.6%

Cc1cc(C)n(-c2nc(C)c(CCO)c(=O)[nH]2)n1
inactive: [1] -6.45% | [2] -14.6% | [3] -6.4% | [4] 15.7% | [5] -41.4% | [6] -9.1%

Cc1ccc(C(=O)c2c(C)cccc2C(=O)O)c(C)c1
inactive: [1] -0.95% | [2] -2.1% | [3] 8.45% | [4] 12.6% | [5] -3.85% | [6] 29.4%

O=C(Nc1ccccc1CCl)Nc1ccccc1CCl
inactive: [1] -30.9% | [2] -26.4% | [3] -15.8% | [4] 0.7% | [5] -23.2% | [6] -28.8%

CC(=O)OC1=C(C)C2=C3OC(=O)C(C)=C3CC[C@@]2(C)CC1
inactive: [1] 3.7% | [2] 1.2% | [3] 6.85% | [4] 19.4% | [5] 25% | [6] 6.95%

CCCCSc1ncnc2nc(C)[nH]c12
inactive: [1] -9.85% | [2] -20.6% | [3] -7.7% | [4] -25.6% | [5] -14% | [6] -12.7%

CCC12CC3(C(=O)OC)OC1C(O)CN1CCc4c(n3c3cc(OC)ccc43)C12 (configuration not stated)
inactive: [1] 6.9% | [2] -42.1% | [3] 12.2% | [4] 5.05% | [5] -9.35% | [6] 1.5%

N/N=C1\CCCc2c1no[n+]2[O-]
inactive: [1] 6.05% | [2] -4.05% | [3] -0.5% | [4] 4% | [5] -9.9% | [6] 3.2%

CC(=O)Nc1ccc(C2CC(c3ccc([N+](=O)[O-])cc3)=Nc3ccccc3S2)cc1 (configuration not stated)
inactive: [1] 32.8% | [2] 24.6% | [3] 34.1% | [4] 17.6% | [5] 13.9% | [6] 49.9%

CSC1NC(c2ccc(Cl)cc2)=C(C#N)C(=O)N1C1OCC(OC(C)=O)C(OC(C)=O)C1OC(C)=O (configuration not stated)
inactive: [1] -10% | [2] -23.6% | [3] -24.2% | [4] -3.85% | [5] -8.6% | [6] -8.8%

NCC(=O)NCCC(=O)O
inactive: [1] 3.15% | [2] -6.7% | [3] 1.75% | [4] 4.6% | [5] -24.6% | [6] -4.6%

CC(=O)OCC1OC(n2c3c(cc(C#N)c2=S)CCCCCC3)C(OC(C)=O)C(OC(C)=O)C1OC(C)=O (configuration not stated)
inactive: [1] 22.2% | [2] 4.45% | [3] 12.1% | [4] -12.8% | [5] -4% | [6] 33.4%

CN1CNC(=O)c2n[nH]nc21
inactive: [1] -1.25% | [2] 34.5% | [3] -4.15% | [4] -21% | [5] 13.1% | [6] -2.7%

CCCCNS(=O)(=O)c1cc(C(=O)O)cc(C(=O)O)c1
inactive: [1] 2.55% | [2] -7% | [3] 4.25% | [4] -33.9% | [5] 2.75% | [6] -1.7%

CC(=O)OC1COC(N2C(=O)C(=O)c3ccccc32)C(OC(C)=O)C1OC(C)=O (configuration not stated)
inactive: [1] 13.1% | [2] 19.4% | [3] -1.5% | [4] -22.4% | [5] 9.05% | [6] 19.1%

CSc1nc(NC2OCC(OC(C)=O)C(OC(C)=O)C2OC(C)=O)c(N=CC=Nc2c(NC3OCC(OC(C)=O)C(OC(C)=O)C3OC(C)=O)nc(SC)[nH]c2=O)c(=O)[nH]1 (configuration not stated)
inactive: [1] 11.8% | [2] -7.9% | [3] -0.35% | [4] 7.15% | [5] -1.65% | [6] 8.25%

C1CCC(c2nn[nH]n2)CC1
inactive: [1] 2.3% | [2] -7.05% | [3] 3.25% | [4] 11.7% | [5] 8.05% | [6] 1%

COC(=O)C1OC(n2ccc(=O)[nH]c2=O)C(OC(C)=O)C(OC(C)=O)C1OC(C)=O (configuration not stated)
inactive: [1] 2.2% | [2] -3.4% | [3] -1.3% | [4] -9.55% | [5] 1.45% | [6] 6.6%

Cc1ccc(S(=O)(=O)n2nc(C3OC(CO)C(O)C3O)c(O)c2C(N)=O)cc1 (configuration not stated)
inactive: [1] -36.5% | [2] 16.6% | [3] -14.8% | [4] 38.1% | [5] -3% | [6] 22.8%

CS(=O)(=O)OCCCSCCSCCCOS(C)(=O)=O
inactive: [1] -4% | [2] -0.05% | [3] 3.1% | [4] -4.8% | [5] -11.2% | [6] -10.1%

O=S(Nc1ccc(Cl)cc1)c1ccccc1 (configuration not stated)
inactive: [1] 10% | [2] 10.9% | [3] 31.1% | [4] 4.1% | [5] 18.1% | [6] 2.3%

O=C(O)c1cc2c([nH]1)-c1cccnc1C(=O)C2=O
inactive: [1] -9.6% | [2] -11.3% | [3] -15.8% | [4] -18.8% | [5] -1.4% | [6] 14.1%

Cc1ccc(S(=O)(=O)CNC(=O)C(O)(O)C(F)(F)F)cc1
inactive: [1] -24.9% | [2] -2.5% | [3] -9.45% | [4] 27.8% | [5] -1.9% | [6] -12.4%

C[C@@H]1OC2(O)[C@H]3CCCN3S(=O)(=O)CCN2C1=O (some centres not stated)
inactive: [1] 30.5% | [2] -14.8% | [3] -8.05% | [4] 16.7% | [5] -11.7% | [6] -1.2%

C[N+](C)(C)CC(=O)NN
inactive: [1] 10.1% | [2] -0.8% | [3] -21.7% | [4] -17.6% | [5] -18% | [6] 38.6%

O=c1oc2ccccc2c(O)c1C(c1ccc2c(c1)OCO2)N1CCCC1 (configuration not stated)
inactive: [1] 7.4% | [2] 36.7% | [3] 19.9% | [4] 15.3% | [5] 8.35% | [6] 22.9%

CC(=O)[OH+]c1c(I)cc(I)cc1C(=O)[O-].CC(=O)[OH+]c1c(I)cc(I)cc1C(=O)[O-].[Cu+2]
inactive: [1] -8.15% | [2] 2.3% | [3] -5.8% | [4] -5% | [5] 11.5% | [6] 4.95%

Cc1occc1C(=S)Nc1ccc(Cl)c(C(=O)OC2CCCC2)c1
inactive: [1] 40.1% | [2] 21.2% | [3] 35% | [4] 60.5% | [5] 46.4% | [6] 29.6%

Oc1c(Cl)cccc1CN1CCOCC1
inactive: [1] 26.1% | [2] 6.15% | [3] 30.5% | [4] 25.1% | [5] -9.35% | [6] 33%

CCCCS(=O)(=O)CCCCCCl
inactive: [1] 1.55% | [2] -2.95% | [3] -6.25% | [4] -13.5% | [5] -6.45% | [6] 9.55%

CC(C)(C)OC(=O)NCCNC(=O)OCc1ccccc1
inactive: [1] 4.25% | [2] -12.2% | [3] -16.7% | [4] 4.45% | [5] -3.5% | [6] -0.25%

O=c1[nH]cc(COCCO)c(=O)[nH]1
inactive: [1] -20.1% | [2] -2.8% | [3] -19.4% | [4] 7.4% | [5] -18% | [6] 7.2%

Cc1ccc(S(=O)(=O)N=Nc2c(O)[nH]c3c(Cl)cc(Cl)cc23)cc1
inactive: [1] -11.8% | [2] -18.8% | [3] 4.65% | [4] -1.2% | [5] -22.4% | [6] 23.2%

Nc1ncnc2c1ncn2C1C=COC(CO)C1O (configuration not stated)
inactive: [1] 4.95% | [2] 1.05% | [3] -6.5% | [4] 2.5% | [5] -28.5% | [6] 20.4%

O=C(ON=C1c2ccccc2C(Br)C(Br)c2ccccc21)c1cc([N+](=O)[O-])cc([N+](=O)[O-])c1 (configuration not stated)
inactive: [1] 15.8% | [2] 8.85% | [3] 28.8% | [4] -0.6% | [5] 21.1% | [6] 27.5%

[N-]=[N+]=NCN1C(=O)C2C3C=CC(C2C1=O)C1C2C(=O)N(CN=[N+]=[N-])C(=O)C2C31 (configuration not stated)
inactive: [1] -3.2% | [2] -4.1% | [3] -39.4% | [4] 4.4% | [5] -25.8% | [6] -42.1%

C1CCOC2(CCC3(CC2)OCCCCO3)OC1
inactive: [1] -16.5% | [2] 2.55% | [3] -18.2% | [4] -44.2% | [5] -10.2% | [6] -39.4%
